DRD3 antagonist – D3 dopamine receptor (human) antagonism | D3R cells, DiscoveRx beta-arrestin luminescence, antagonist mode; stronger effect = lower value | max response, negative = inhibition, % | 2.5% of 360,000 active; in the data active means max response below about -50%; inconclusive means no clear call, values can overlap the other calls; further: on the % scale 0 is the no-effect control and ±100 the full control effect
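Cells plated overnight at 1500 cells/well, then exposed to library compounds with dopamine controls for 90 minutes at 37 degrees C. DiscoveRx reagent added for 30–60 minutes at room temperature; luminescence read, quantitative HTS format.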
D3 ag – agonists of human D3 dopamine receptor; P35462; D3R DiscoveRx beta-arrestin cells, luminescence, 90 min; max activation, %; 0.58% of 410,000 active; AID 652048; in the data active means max activation above about 30%; further: 0% is about no effect
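Agonist-mode cell screen: cells plated at 1500/well and incubated overnight at 37 °C, then exposed to library compounds for 90 min at 37 °C. Detection reagent was added for 30–60 min at room temperature, and luminescence was read.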
D1 ag – agonists of human D1 dopamine receptor | P21728 | HEK293 T-REx D1 cells, calcium flux, agonist mode | activation, % at 2 µM | 1% of 360,000 active | AID 504660; in the data active means activation above about 30%; further: 0% is about no effect
Target sequence (P21728 whole entry, looked up): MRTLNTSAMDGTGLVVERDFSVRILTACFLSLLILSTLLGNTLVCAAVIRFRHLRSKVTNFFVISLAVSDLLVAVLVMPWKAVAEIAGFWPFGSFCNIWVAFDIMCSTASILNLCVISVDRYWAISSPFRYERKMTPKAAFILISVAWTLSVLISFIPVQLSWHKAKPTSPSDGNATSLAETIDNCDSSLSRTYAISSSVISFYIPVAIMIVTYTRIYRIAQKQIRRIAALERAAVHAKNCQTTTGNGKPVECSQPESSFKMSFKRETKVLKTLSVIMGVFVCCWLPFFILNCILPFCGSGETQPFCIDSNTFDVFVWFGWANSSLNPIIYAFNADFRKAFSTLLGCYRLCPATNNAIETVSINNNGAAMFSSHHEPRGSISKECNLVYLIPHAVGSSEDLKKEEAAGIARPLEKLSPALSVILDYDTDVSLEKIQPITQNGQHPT
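Inducible HEK293 T-REx D1 cells, force-coupled to calcium signalling, were plated at 4000 cells/well with tetracycline and held overnight at 30 C. After no-wash calcium dye loading, compound-evoked calcium rise over 180 s flagged agonists.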
D1 PAM – human D1 dopamine receptor positive modulation | potentiation, % at 10 µM | 0.036% of 360,000 active | P21728 | AID 504651 | HEK293 TREx D1 cells, calcium flux, dopamine EC20 potentiation; in the data active means potentiation above about 30%; further: 0% is about no effect
D1 antag – human D1 dopamine receptor antagonism | P21728 | HEK293 TREx D1 cells, calcium flux, dopamine EC80; stronger effect = lower value | activity change, negative = inhibition, % at 10 µM | 3.2% of 360,000 active; in the data active means activity change below about -30%; further: on the % scale 0 is the no-effect control and ±100 the full control effect
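Calcium flux readout: force-coupled, inducible Hek293 Trex D1 line, cells induced overnight at 30 C with tetracycline, dye-loaded 30–90 min at RT. Antagonism scored against EC80 dopamine challenge given 180 s after compound.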
Numbers without * were called inactive; ? = inconclusive; / = no result given. In the library only some 6% were active in any assay of this set; here they are far more common.

SMILES | DRD3 antagonist | D3 ag | D1 ag | D1 PAM | D1 antag
COC(=O)c1cn(C(=O)c2ccc3c(c2)OCO3)c2ccccc12 | -20 | -5 | / | / | /
CCOc1ccc(-n2cc(-c3ccccc3)c3c(=O)[nH]cnc32)cc1 | -7 | 9 | 1 | -9 | -68*
Cc1ccc(C)c(CNC(=O)c2cnc3sc(N4CCCC4)nn3c2=O)c1 | / | 5 | -1 | -1 | -29
Cc1noc(C)c1S(=O)(=O)N(C)C[C@H]1OCc2cnnn2CCCC(=O)N([C@H](C)CO)C[C@H]1C | -2 | -9 | / | / | /
CCOc1ccc(CNC(=O)CN2C(=O)CSc3ccc(S(=O)(=O)N4CCOCC4)cc32)cc1OC | -5 | 3 | 2 | -1 | -5
CN1CCN(C(=O)CCN2C(=O)/C(=C/c3ccc(F)cc3)SC2=S)CC1 | -19 | -8 | 12 | -7 | -26
CCc1ccc(NC(=O)N(CCCN2CCOCC2)C(C)c2cc3cccc(OC)c3o2)cc1 (centres undefined) | -53* | -14 | 0 | -4 | -15
COc1ccc(CCNC(=O)c2ccc3c(Cl)c4c(nc3c2)CCCC4)c(OC)c1 | / | 5 | 13 | -4 | 0
Cc1cccc(/C(N)=N/OC(=O)COc2ccc(Cl)c(C)c2)c1 | 7 | 1 | 17 | 2 | 2
CC(C)c1ccc(S(=O)(=O)N2CCN(C(=O)CN3C(=O)c4ccccc4C3=O)CC2)cc1 | 15 | 4 | / | / | /
COc1ccccc1N1CCN(CC(=O)N2CCCC2)CC1 | -14 | -9 | 2 | 0 | -8
Cc1cccc(NC(=O)Nc2ccc3c(c2)CCC3)c1 | 17 | 4 | 12 | -5 | -30*
CC(=O)c1cc(C(=O)N2CCCC(C(=O)c3ccc(Cl)cc3)C2)cs1 (centres undefined) | ? | 0 | 5 | 2 | -33*
O=C(c1cccc(S(=O)(=O)Nc2ccc(F)cc2)c1)N1CCC1 | -4 | 2 | 4 | -2 | 8
COC(=O)c1ccc(Cl)cc1NC(=O)Nc1nnc(N2CCCC2)s1 | / | 2 | -1 | -1 | -8
CNC(=S)N/N=C(\C)c1ccc(-n2ccnc2)cc1 | -14 | -4 | 0 | -4 | -9
Cc1nc(C(=O)O)sc1C1(C)CC(c2cccc([N+](=O)[O-])c2)=NO1 (centres undefined) | -4 | 13 | / | / | /
Cc1cc2c3ccccc3ncn2n1 | -16 | -3 | 3 | 7 | -39*
CC(=O)N1CCc2cc(C(=O)CN3CCN(c4ccccn4)CC3)ccc21 | -4 | 68* | 5 | -12 | -13
CCCN1C=CC(=CC=C(C#N)C#N)C=C1 | -17 | -15 | 129* | -1 | -3
CCOc1ccccc1NC(=O)COC(=O)Cc1ccc(-c2ccccc2)cc1 | 46 | 1 | 39* | -5 | -37*
O=C1CCC(C(=O)N2CCCC(C(=O)c3ccc4c5c(cccc35)CC4)C2)=NN1 (centres undefined) | 5 | 7 | 2 | -3 | -33*
COc1cccc(CNC(=O)CCC2CCCN(C/C=C/c3ccccc3OC)C2)c1 (centres undefined) | -55* | -13 | 6 | -5 | -17
CCOc1ccc(NC(=O)c2cnn(-c3ccc(C)c(Cl)c3)c2C2CCNCC2)cc1 | / | -1 | 1 | -4 | 16
NCCNCCN | / | 11 | / | / | /
SMILES | DRD3 antagonist | D3 ag | D1 ag | D1 PAM | D1 antag
CCOc1ccc(-c2nc(CSCC(=O)NCc3ccco3)c(C)o2)cc1 | 74 | 2 | 4 | -6 | -37*
O=C(Nc1ccn(CCCNCC(c2ccccc2)c2ccccc2)c(=O)n1)OCc1ccccc1 | -30 | -8 | / | / | /
C=CCn1c(=S)[nH]c2cc(C(=O)Nc3ccc(F)cc3)ccc2c1=O | 2 | 47* | 19 | -3 | -11
COc1ccc(N2CCN(CCCNC(=O)c3ccc4nc(CCc5ccccc5)oc4c3)CC2)cc1 | / | 0 | 35* | -3 | -31*
c1csc(-c2noc(COc3ccc4c(c3)CCCC4)n2)c1 | 33 | 5 | 27 | -2 | -39*
COc1ccc(N2CCN(C(=O)c3ccc4c(c3)CC(c3ccccc3)OC4=O)CC2)cc1 (centres undefined) | 3 | 0 | 0 | -2 | 3
CCCNC(=O)COC(=O)c1ccccc1C(=O)c1ccc(Cl)c([N+](=O)[O-])c1 | -101* | -21 | -1 | -6 | -30
O=C(CSc1nc(=O)n(CCCN2CCOCC2)c2c1CCC2)Nc1ccc([N+](=O)[O-])cc1 | 18 | 4 | 2 | 5 | 1
O=C(Nc1ccccc1)c1ccccc1NS(=O)(=O)c1ccc(Cl)s1 | 12 | 22 | 30 | -8 | -35*
COc1ccc(S(=O)(=O)n2cnc(C)c2)cc1 | 1 | 9 | -1 | -6 | 7
O=C(Nc1ccccc1Cl)C1CCN(S(=O)(=O)c2cccc3nonc23)CC1 | 0 | -9 | 10 | -5 | -2
O=C(OCc1nnc(-c2ccccc2)o1)c1ccc(CO)cc1 | -51* | -4 | 9 | 7 | -6
CCOc1ccc(OCCN2CCCCC2)cc1 | -18 | -8 | 3 | -9 | 10
CC(=O)Oc1ccc(C(=O)Cc2ccccn2)c(O)c1 | 17 | 7 | 2 | -3 | -12
Cc1ccc(CNC(=O)Nc2ccccc2)c(C)c1 | 6 | -4 | 8 | -2 | -15
Cc1cccc(-c2nc3c(cnn3-c3ccccc3)c(=O)n2-c2ccc(Cl)cc2)c1 | / | -8 | 6 | -3 | -36*
Cc1cc(C)n2cc(CSc3nnc(SCc4cn5c(C)cc(C)nc5n4)s3)nc2n1 | / | / | -1 | -3 | /
O=C(CCC1CCCN(C(=O)c2ccc3c(c2)OCO3)C1)NCc1ccc(F)c(F)c1 (centres undefined) | -9 | -2 | 1 | -4 | -30*
O=C(Nc1nnc(SCc2ccccc2F)s1)c1ccco1 | 17 | 10 | 3 | -7 | -82*
CCOC(=O)C(C)N1C(=O)S/C(=C/c2cc(C)n(-c3ccccn3)c2C)C1=O (centres undefined) | 46 | -4 | 1 | -2 | -45*
Cc1cccc(N2CCN(CCNC(=O)Nc3ccc(Cl)cc3)CC2)c1C | / | 10 | 30* | -3 | -33*
Cn1c2c(c(=O)n(C)c1=O)C(c1ccccc1OC(F)F)C1=C(CCCC1=O)N2 (centres undefined) | -15 | 1 | 10 | -4 | -36*
COC(=O)[C@]1(Cc2ccccc2)N[C@H](CN(C)C(=O)Nc2ccc(OC)cc2)[C@@H]2C(=O)N(Cc3ccccc3)C(=O)[C@@H]21 | 0 | -22 | / | / | /
CCCOc1ccccc1C(=O)Nc1nc2c(s1)CCCC2 | / | -10 | 6 | 4 | 14
O=c1[nH]c(CN2CCN(C/C=C/c3ccccc3)CC2)nc2ccccc12 | -77* | -46 | 5 | -6 | -5
COc1ccc(Br)cc1CNC(=O)CSc1n[nH]c(-c2ccccc2)n1 | / | 4 | 0 | 3 | -11
CC(CNCCCn1ccc(NC(=O)OCc2ccccc2)nc1=O)c1ccccc1 (centres undefined) | -51* | -69 | / | / | /
Cn1nc(-c2ccccc2)cc1NC(=O)Nc1ccc(F)cc1 | 11 | -5 | 12 | -13 | -44*
